From PubChem BioAssay come the findings set out here.

Results filed as inconclusive are left out. The source made the active and inactive calls. Unless noted, the limit is not given here; nearly all actives have AC50 up to about 26 µM.

Assay [1] can be described thus: growth inhibition of DIPG glioma cells, dose response, cell-based, SU-DIPG-XVII, MIPE5.0, CellTiter-Glo, qHTS (AID 1347060).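 As to AC50: cells exposed to compound for 48 hours before viability readout.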 To be noted: SU-DIPG-XVII viability, CellTiter-Glo ATP luminescence. (In ATP-based viability assays light output follows the ATP content of the culture.)
Assay [2] is described as follows: growth inhibition of DIPG glioma cells, dose response, cell-based, SU-DIPG-XIII, MIPE4.0, CellTiter-Glo, qHTS (AID 1347061; cut-off not given, nearly all actives have AC50 up to about 37 µM;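 also: cells exposed to compound for 48 hours before readout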). Particulars: SU-DIPG-XIII viability, CellTiter-Glo ATP luminescence.
Assay [3] can be described thus: growth inhibition of DIPG glioma cells, dose response, cell-based, JHH-DIPG-1, MIPE4.0, CellTiter-Glo, qHTS (AID 1347062; cut-off not given, nearly all actives have AC50 up to about 27 µM;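 as to AC50: cells exposed to compound for two days before readout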). To be noted: JHH-DIPG-1 viability, CellTiter-Glo ATP luminescence.
The nature of assay [4]: growth inhibition of DIPG glioma cells, dose response, cell-based, SU-DIPG-IV, MIPE4.0, CellTiter-Glo, qHTS (AID 1347063; cut-off not given, nearly all actives have AC50 up to about 30 µM;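 also: compound exposure lasted 48 hours before the viability readout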). To be noted: SU-DIPG-IV viability, CellTiter-Glo ATP luminescence.
Assay [5] can be described thus: growth inhibition of DIPG glioma cells, dose response, cell-based, SU-DIPG-XIII, MIPE5.0, CellTiter-Glo, qHTS (AID 1347064; cut-off not given, nearly all actives have AC50 up to about 23 µM;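 as to AC50: cells exposed to compound for 48 hours before the viability read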). Particulars: SU-DIPG-XIII viability, CellTiter-Glo ATP luminescence.
Assay [6] in a line: viability loss in pontine glioma line – cell-based, SU-DIPG-XXV, MIPE5.0, CellTiter-Glo, qHTS, dose response (AID 1347065).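 Also: cells exposed to compound for 48 hours before ATP readout.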 Particulars: CellTiter-Glo ATP luminescence.
Assay [7] in a line: SU-DIPG-VI glioma cell viability, MIPE4.0 library, CellTiter-Glo luminescence, qHTS (AID 1347066; cut-off not given, nearly all actives have AC50 up to about 30 µM;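 also: cells exposed to compound for 48 hours before readout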). Particulars: CellTiter-Glo ATP luminescence.
Assay [8] in a line: JHH-DIPG-1 glioma cell viability, MIPE5.0 library, CellTiter-Glo luminescence, qHTS (AID 1347067).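 Also: cells exposed to compound for 48 hours before readout.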 To be noted: JHH-DIPG-1 glioma viability, CellTiter-Glo ATP luminescence.
Assay [9] is described as follows: sensitizers of A549 cells to miR-34 induction, primary screen, imaging, A549 dox-inducible miR-34, nuclei and caspase counts (AID 1347080;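 active = compounds whose cell count with miR-34 switched on is under 0.7 times the count with it off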). To be noted: A549 miR-34 inducible, Hoechst nuclei count, 48 h.
The nature of assay [10]: survival rescue of mitochondrial mutant cells in low glucose, primary screen, MELAS cybrids, Rieske KO mouse fibroblasts, CellTiter-Glo (AID 1508586;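 active = mean z-score across replicates of 1.96 or higher in either the MELAS or the Rieske mutant cell line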;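 also: z relative to plate mean and SD of compound and empty wells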).
Assay [11] can be described thus: SU-DIPG-XXV glioma cell viability, MIPE5.0 library, qHTS (AID 1347068; cut-off not given, nearly all actives have IC50 up to about 30 µM).
The mark [12] stands for this setting: stronger effect = lower value, cell number ratio, induced over uninduced.
The mark [13] stands for this setting: measured here: relative caspase fold change +Dox/-Dox.
Setting [14] is: measured here: total cells with miR-34 induction, stronger effect = lower value.
Setting [15] is: measured here: total cells without miR-34 induction.
Setting [16] is: MELAS cybrid survival, CellTiter-Glo 48 h, stronger effect = higher value.
The mark [17] stands for this setting: Rieske KO mouse fibroblast survival, CellTiter-Glo 72 h.

In the case of `CCCNC(=O)[C@H]1O[C@@H]1C(=O)N[C@H](C(=O)N1CCC[C@H]1C(=O)OC)C(C)CC` (some centres not stated), the concentration at half-maximal activity (AC50) (usually the concentration giving half of the maximal activity seen) in assay [1] is 16.6 µM (active); in assay [2], 16.6 µM (active); in assay [3] it was 16.6 µM (active); in [4], 16.6 µM (active); in assay [5], 11.8 µM (active); in assay [6] it was 13.2 µM (active). In addition, the AC50 in [7] is 10.5 µM (active); in assay [8], 11.8 µM (active). The values for the fold change in assay [9] (setting [12]) and in [9] (setting [13]) were 0.991 (inactive) and 1.21, respectively. In addition, the values for the cell count in [9] (setting [14]) and in assay [9] (setting [15]) were 4190 and 4230, respectively.

Consider `COC(=O)N1CCN(Cc2cccc(NC(=O)Nc3ccc(C)nc3)c2F)CC1`, for which the compound was classed as inactive in assay [1], in assay [2], in assay [3], in [4], in assay [5] and in [6]. Further, the compound was classed as inactive in assay [7] and in [8]. For the same compound, the fold change in [9] (setting [12]) is 0.947 (inactive); in assay [9] (setting [13]), 1.41. The cell count in assay [9] (setting [14]) was found to be 9170; in assay [9] (setting [15]), 9680. Further, the z-score was -0.446 (inactive) in assay [10] (setting [16]) and 0.371 in [10] (setting [17]).

For the compound `CC(C)n1nc(-c2cc3cc(O)ccc3[nH]2)c2c(N)ncnc21`, the half-maximal activity concentration (AC50) in [1] was 2.63 µM (active); in assay [2] it was 18.7 µM (active); in [3] it was 9.35 µM (active); in assay [4], 0.148 µM (active); in assay [5], 1.66 µM (active); in assay [6] it was 0.742 µM (active). Moreover, the values for the half-maximal activity concentration (AC50) in assay [7] and in [8] were 20.9 µM (active) and 2.63 µM (active), respectively. Also, the fold change in assay [9] (setting [12]) was 0.892 (inactive); in assay [9] (setting [13]) it was 1.11. Also, the cell count turned out to be 1620 in assay [9] (setting [14]) and 1820 in [9] (setting [15]). Moreover, the z-score was 5.6 (active) in assay [10] (setting [16]) and -2.66 in assay [10] (setting [17]).

Turning to `CCNC(=O)c1cc2c(-c3cc(OCCN4CCCC4)c(Cl)cc3Cl)nc(N)nc2s1`, the half-maximal activity concentration (AC50) is 1.02 µM (active) in [1]; 6.62 µM (active) in assay [2]; 0.935 µM (active) in assay [3]; 2.35 µM (active) in [4]; 2.29 µM (active) in assay [5]; 1.62 µM (active) in assay [6]. The concentration at half-maximal activity (AC50) in assay [8] is 1.82 µM (active).

With `COc1ccnc2[nH]cc(C(=O)C(=O)N3CCN(C(=O)c4ccccc4)C[C@H]3C)c12`, the outcome in assay [1], in [2], in assay [3], in [4], in assay [5] and in assay [6] was inactive. Besides, the compound was classed as inactive in assay [8] and in assay [11].

For `O=C(/C=C/c1ccc(/C=C/C(=O)Nc2ccc(C3=NCCN3)cc2)cc1)Nc1ccc(C2=NCCN2)cc1`, the AC50 in [1] was 2.35 µM (active). Also, the call in [2], in assay [3], in [4], in assay [5], in [6] and in assay [7] was inactive. For the same compound, in assay [8], the compound was classed as inactive. The fold change in assay [9] (setting [12]) is 1.13 (inactive); in assay [9] (setting [13]), 1.21. For the same compound, the cell count in assay [9] (setting [14]) turned out to be 6840; in [9] (setting [15]) it was 6050.
